# Reference: ChEMBL document CHEMBL2218924, “A broad activity screen in support of a chemogenomic map for kinase signalling research and drug discovery” (Biochem J, 2013)
# Columns and labels:
# [1] = molecular target: RAC-alpha serine/threonine-protein kinase (Homo sapiens) (UniProt P31749); details: at 1 µM
# [2] = molecular target: RAC-alpha serine/threonine-protein kinase (Homo sapiens) (UniProt P31749); details: at 10 µM
# Chain of RAC-alpha serine/threonine-protein kinase (Homo sapiens) (P31749 whole entry): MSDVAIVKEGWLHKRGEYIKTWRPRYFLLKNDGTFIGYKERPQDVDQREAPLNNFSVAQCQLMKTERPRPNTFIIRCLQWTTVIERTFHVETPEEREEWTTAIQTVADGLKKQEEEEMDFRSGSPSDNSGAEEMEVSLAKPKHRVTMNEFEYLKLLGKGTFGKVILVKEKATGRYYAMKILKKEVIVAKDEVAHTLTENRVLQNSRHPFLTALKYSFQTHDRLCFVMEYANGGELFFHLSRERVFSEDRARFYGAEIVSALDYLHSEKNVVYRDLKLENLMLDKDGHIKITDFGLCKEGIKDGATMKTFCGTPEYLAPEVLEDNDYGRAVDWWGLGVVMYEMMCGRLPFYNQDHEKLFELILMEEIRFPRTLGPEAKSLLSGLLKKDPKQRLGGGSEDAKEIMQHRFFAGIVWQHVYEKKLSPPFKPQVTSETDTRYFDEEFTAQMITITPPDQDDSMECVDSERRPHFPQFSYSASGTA
SMILES,residual activity [1],residual activity [2]
O=C(CCCc1ccc(-c2ccccc2F)cc1)Nc1ccc(O)cc1,103%,105%
O=C(O)c1ccc2c3c1cccc3c(=O)n1c3ccccc3nc21,111%,100%
COc1cc2ncnc(Nc3ccc(O)c(Br)c3)c2cc1OC,107%,105%
NC(=O)Nc1sc(-c2ccc(F)cc2)cc1C(N)=O,114%,109%
COc1cc2c(cc1OC)-c1n[nH]c(Nc3cccc(F)c3)c1C2,107%,107%
CC(=O)O/N=C1\C(=C2\C(=O)Nc3cc(Br)ccc32)Nc2ccccc21,115%,109%
COc1ccc(CNC(=O)Nc2ncc([N+](=O)[O-])s2)cc1,116%,106%
Oc1c2ccccc2c2c3c(cccc13)N=N2,,110%
Cn1cc(/C=C2\C(=O)Nc3ccc(S(N)(=O)=O)cc32)c2ccccc21,96%,101%
COc1cc2ncnc(Nc3ccc(Oc4ccccc4)cc3)c2cc1OC,108%,107%
O=S(=O)(NCCNC/C=C/c1ccc(Br)cc1)c1cccc2cnccc12,,22%
CC(C)n1cnc2c(NCc3ccccc3)nc(NCCCO)nc21,107%,110%
CC[n+]1c(/C=C/N(C)c2ccccc2)n(-c2ccccc2)c2ccc(-c3nc4ccccc4s3)cc21,99%,107%
CNc1cc2c(Nc3cccc(Br)c3)ncnc2cn1,98%,98%
N#C/C(=C(\N)Sc1ccc(N)cc1)c1ccccc1C(F)(F)F,112%,108%
c1ccc2c(-c3ccncc3)c[nH]c2c1,103%,104%
CO[C@H]1C[C@@H]2CC[C@@H](C)[C@@](O)(O2)C(=O)C(=O)N2CCCC[C@H]2C(=O)O[C@H]([C@H](C)C[C@@H]2CC[C@@H](O)[C@H](OC)C2)CC(=O)[C@H](C)/C=C(\C)[C@@H](O)[C@@H](OC)C(=O)[C@H](C)C[C@H](C)/C=C/C=C/C=C/1C,105%,98%
Nc1nc(Nc2ccc(S(N)(=O)=O)cc2)nn1C(=O)c1c(F)cccc1F,104%,103%
CCC(=O)Nc1ccc2ncnc(Nc3cccc(Br)c3)c2c1,99%,106%
N#C/C(=C\c1ccc(O)c(O)c1)C(=O)NCc1ccccc1,103%,120%

SMILES,residual activity [1],residual activity [2]
O=C(Nc1cccc(Nc2cc(Nc3cccc(C(F)(F)F)c3)ncn2)c1)C1CC1,96%,99%
COc1cccc(-c2cc(=O)c3ccccc3o2)c1N,106%,109%
COc1cc2nccc(Oc3ccc(NC(=O)Nc4cc(C)on4)c(Cl)c3)c2cc1OC,97%,101%
NCCNc1ncc(C(N)=O)c(Nc2cccc(C(F)(F)F)c2)n1,,112%
O=C(Nc1cccc(Nc2nccc(Nc3cccc(C(F)(F)F)c3)n2)c1)C1CC1,103%,104%
Cc1nc(-c2ccccc2)c(-c2ccncc2)o1,110%,102%
CC(=O)c1ccc(N2CCOCC2)cc1O,101%,111%
O=c1cc(N2CCOCC2)oc2c1ccc1ccccc12,103%,106%
Cc1ccc(NC2=CC(=O)c3sc(C)nc3C2=O)cc1,111%,107%
Oc1ccc(-c2nc(-c3ccc(F)cc3)c(-c3ccncc3)[nH]2)cc1,113%,112%
Oc1n[nH]c2nnc(-c3c(-c4ccccc4)nn4ccccc34)cc12,105%,111%
O=C1NC(=O)c2c1c1c3ccccc3[nH]c1c1[nH]c3cc(Br)ccc3c21,103%,106%
O=C1Nc2ccccc2/C1=C1/Nc2ccccc2/C1=N\OCCC(O)CO (configuration not stated),113%,101%
O=C1NC(=O)/C(=C/c2ccc3c(c2)OC(F)(F)O3)S1,102%,111%
Oc1ccc(Nc2nc(-c3ccc(Cl)cc3)cs2)cc1,124%,94%
O=C1c2ccccc2-[n+]2ccc3c([nH]c4ccccc43)c21,108%,107%
O=C1NC(=O)C(c2cn(CCCn3ccnc3)c3ccccc23)=C1Nc1ccccc1,104%,102%
COc1ccc(OC)c2c(=S)c3ccccc3[nH]c12,109%,104%
Cc1cccc(-c2[nH]c(C(C)(C)C)nc2-c2ccc3c(c2)OCO3)n1,100%,107%
COc1cc2ncnc(N3CCN(C(=O)Nc4ccc(Oc5ccccc5)cc4)CC3)c2cc1OC,106%,107%
